Assay results as given in PubChem BioAssay AID1159602 (The Scripps Research Institute Molecular Screening Center, 2016).
The whole screen tested about 22,000 compounds, of which about 220 (1%) were called active. Rule as the data show it: active = inhibition above about 35%; inactive = the rest. The list comes from a sample in which actives are over-represented; it also holds similar structures and randomly drawn compounds.

Target: Mitogen-activated protein kinase kinase kinase 5 (Homo sapiens) (UniProt Q99683)
Experiment: blockers of MAP3K5 kinase activity – biochemical, AlphaScreen, primary screen (AID 1159602);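 also: 0% = median of compound wells and 100% = no enzyme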
Conditions: AlphaScreen MKK6 phosphorylation by ASK1, luminescence; at 7.44 µM; hits give high values

Chain of Mitogen-activated protein kinase kinase kinase 5 (Homo sapiens) (Q99683 whole entry, looked up): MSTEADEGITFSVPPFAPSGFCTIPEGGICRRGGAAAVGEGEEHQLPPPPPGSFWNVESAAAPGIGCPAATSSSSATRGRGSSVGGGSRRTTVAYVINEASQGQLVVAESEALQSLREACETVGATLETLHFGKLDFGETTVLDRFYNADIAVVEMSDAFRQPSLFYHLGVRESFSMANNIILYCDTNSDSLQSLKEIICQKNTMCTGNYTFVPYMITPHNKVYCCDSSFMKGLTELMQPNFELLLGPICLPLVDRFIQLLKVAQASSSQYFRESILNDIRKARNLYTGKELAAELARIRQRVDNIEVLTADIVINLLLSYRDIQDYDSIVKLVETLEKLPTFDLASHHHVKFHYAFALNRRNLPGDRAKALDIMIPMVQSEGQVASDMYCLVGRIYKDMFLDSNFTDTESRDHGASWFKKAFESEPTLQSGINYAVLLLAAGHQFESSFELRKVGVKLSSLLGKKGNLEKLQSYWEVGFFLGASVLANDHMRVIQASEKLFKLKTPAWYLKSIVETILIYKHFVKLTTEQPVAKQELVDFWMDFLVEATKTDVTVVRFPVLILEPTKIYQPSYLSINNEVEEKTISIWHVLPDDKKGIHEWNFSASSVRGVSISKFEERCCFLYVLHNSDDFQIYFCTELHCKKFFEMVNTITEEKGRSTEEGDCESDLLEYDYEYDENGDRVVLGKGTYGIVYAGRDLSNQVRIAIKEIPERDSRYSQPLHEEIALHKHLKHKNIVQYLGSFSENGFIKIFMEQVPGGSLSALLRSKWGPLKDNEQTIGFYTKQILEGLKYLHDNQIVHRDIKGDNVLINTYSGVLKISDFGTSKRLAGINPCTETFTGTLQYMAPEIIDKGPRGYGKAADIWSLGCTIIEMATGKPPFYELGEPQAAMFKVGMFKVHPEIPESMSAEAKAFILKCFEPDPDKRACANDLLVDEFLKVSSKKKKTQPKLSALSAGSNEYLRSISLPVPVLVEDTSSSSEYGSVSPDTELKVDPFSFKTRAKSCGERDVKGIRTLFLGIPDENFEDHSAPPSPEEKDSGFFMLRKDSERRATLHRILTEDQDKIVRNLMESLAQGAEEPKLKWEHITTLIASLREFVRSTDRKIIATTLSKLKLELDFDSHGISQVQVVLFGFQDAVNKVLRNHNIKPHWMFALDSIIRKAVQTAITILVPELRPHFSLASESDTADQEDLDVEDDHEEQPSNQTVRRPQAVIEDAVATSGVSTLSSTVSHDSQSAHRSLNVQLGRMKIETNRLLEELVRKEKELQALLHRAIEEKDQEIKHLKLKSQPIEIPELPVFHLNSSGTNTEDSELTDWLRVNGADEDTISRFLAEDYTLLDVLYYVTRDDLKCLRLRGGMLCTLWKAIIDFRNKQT

Row | SMILES | inhibition
1 | O=C1CCCN1CCn1cnc2c(Nc3ccc(N4CCOCC4)cc3)nc(Nc3ccccc3)nc21 | 13.9% (inactive)
2 | CCN(CC)c1nc(Nc2cc(OC)c(OC)c(OC)c2)nc(Nc2nc3ccccc3n2C)n1 | 3.84% (inactive)
3 | FC(F)(F)c1cccc(CNc2nc(Nc3ccc(N4CCOCC4)cc3)nc3c2ncn3-c2ccsc2)c1 | 41.6% (active)
4 | COc1cc(-c2cn[nH]c2)ccc1C(=O)NCCc1cccs1 | 15.3% (inactive)
5 | c1nc(NC2CC2)c2[nH]c(N3CCN(Cc4ccc5c(c4)OCO5)CC3)nc2n1 | -10.7% (inactive)
6 | O=C1CCCN1CCCNc1nc(-c2ccccc2)nc2nc[nH]c12 | -3.38% (inactive)
7 | CC(=O)Nc1ccc(Nc2nc(Nc3ccc(-n4ccnc4)cc3)nc3c2ncn3-c2ccsc2)cc1 | 4.85% (inactive)
8 | CC(C)n1cnc2c(NCc3cccc(C(F)(F)F)c3)nc(Nc3ccc(OC(F)(F)F)cc3)nc21 | -3.35% (inactive)
9 | COc1cc(NC(=O)c2cnc(-c3ccccc3)s2)cc(OC)c1OC | 15% (inactive)
10 | Cc1nn(C)c(C)c1-c1nc(NCCc2ccc(O)cc2)c2ncn(CCN3CCCC3=O)c2n1 | -10.9% (inactive)
11 | CC(C)n1cnc2c(Nc3ccc(N4CCOCC4)cc3)nc(NC3CCC(O)CC3)nc21 (stereo unspecified) | 6.93% (inactive)
12 | COC(=O)c1cccc(-n2ncc3cc(Nc4ccccc4)ccc32)c1 | -20.5% (inactive)
13 | O=C(NCCCN1CCCC1=O)C1CCN(c2ccc(Cl)nn2)CC1 | -13.9% (inactive)
14 | Nc1nc(N2CCN(c3ccccn3)CC2)nc2c1ncn2-c1ccsc1 | 1.87% (inactive)
15 | CC(C)c1nc2ccc(-c3cn[nH]c3)cc2c(=O)[nH]1 | 12.2% (inactive)
16 | CC(C)N(CCNc1nc(Nc2ccccc2)nc2c1ncn2C(C)C)C(C)C | 6.04% (inactive)
17 | COc1cc(NC(=O)c2ccnc(N3CCC(N4CCOCC4)CC3)c2)cc(OC)c1OC | 1.9% (inactive)
18 | c1ccc(CN2CCC(Nc3nc(-c4csc5ccccc45)nc4c3ncn4C3CCCCC3)CC2)cc1 | -20.4% (inactive)
19 | COc1cc2nc(Cl)nc(NC3CC3)c2cc1OC | -7.49% (inactive)
20 | CCN(CC)C(=O)C1CCCN(c2nccc(NCc3nc4ccccc4[nH]3)n2)C1 (stereo unspecified) | 4.76% (inactive)
21 | FC(F)(F)c1cccc(CNc2nc(N3CCN(Cc4ccc5c(c4)OCO5)CC3)nc3c2ncn3-c2ccccc2)c1 | 36.7% (active)
22 | COc1cc2nc(Nc3cccc(N(C)C)c3)nc(Nc3cc(OC)c(OC)c(OC)c3)c2cc1OC | 36.7% (active)

Row | SMILES | inhibition
23 | Nc1cccc(-c2cncc(C(=O)NCCOc3ccccc3)c2)c1 | 1.06% (inactive)
24 | Nc1nc(NCc2cccc(C(F)(F)F)c2)cc(NCc2ccc3c(c2)OCO3)n1 | -4.13% (inactive)
25 | NS(=O)(=O)c1ccc(Nc2nccc(-c3cccc(Cl)c3)n2)cc1 | -4.08% (inactive)
26 | FC(F)(F)c1ccc(Cn2cnc3c(NCc4cccc(C(F)(F)F)c4)nc(Nc4ccc(N5CCOCC5)cc4)nc32)cc1 | 12.8% (inactive)
27 | O=C(NCc1cccc(C(F)(F)F)c1)c1csc(NCc2ccc3c(c2)OCO3)n1 | 8.66% (inactive)
28 | COc1ccc(-c2cnc3ccc4ccccc4c3c2)cc1 | -3.77% (inactive)
29 | O=C(NCCO)c1ccc2nc(NCCN3CCOCC3)sc2c1 | -9.95% (inactive)
30 | CCN(CC)c1nc(NCCCN2CCCC2=O)nc(N2CCC(N3CCOCC3)CC2)n1 | 2.42% (inactive)
31 | O=C(NCc1ccccc1)c1ccnc(Nc2nccc3ccccc23)c1 | -2.15% (inactive)
32 | Nc1cccc(-c2nc(NCc3nc4ccccc4[nH]3)c3ncn(Cc4ccc(C(F)(F)F)cc4)c3n2)c1 | -18.3% (inactive)
33 | CC(=O)c1cccc(-c2nc3ccc(C(=O)NCCO)cc3s2)c1 | 0.91% (inactive)
34 | COc1cc(Nc2ncnc3c2nc(N2CCN(Cc4ccc5c(c4)OCO5)CC2)n3C(C)C)cc(OC)c1OC | 10.6% (inactive)
35 | Oc1ccc(CCNc2nc(Nc3ccccn3)nc3nc[nH]c23)cc1 | -9.99% (inactive)
36 | CC(C)N(CCNC(=O)c1ccnc(Nc2ccc(C(F)(F)F)cc2)c1)C(C)C | 7.8% (inactive)
37 | CNC(=O)c1cc(F)ccc1Nc1cc(Nc2ccc3nc[nH]c3c2)ncc1C(F)(F)F | -2.41% (inactive)
38 | CCCNC(=O)c1cncc(-c2ccccc2)c1 | -0.96% (inactive)
39 | COc1ccc(-c2cc(C(=O)Nc3ccc(N4CCOCC4)cc3)ccn2)cc1 | 11.5% (inactive)
40 | COc1cc(Nc2nc(N3CCc4ccccc4C3)nc3c2ncn3-c2ccccc2)cc(OC)c1OC | 38.8% (active)
41 | O=C(NCc1ccccc1)c1cnc(NCc2ccc3c(c2)OCO3)s1 | -19.1% (inactive)
42 | Cc1cc(Nc2ccc(N3CCOCC3)cc2)nc(NCc2ccc3c(c2)OCO3)n1 | 37.3% (active)
43 | c1ccc(OCCNc2nc(N3CCC(N4CCOCC4)CC3)nc3c2ncn3-c2ccccc2)cc1 | 8.08% (inactive)
44 | COc1ccc(CCNC(=O)c2ccnc(-c3ccc(C(=O)NC4CC4)cc3)c2)cc1 | -2.59% (inactive)

Row | SMILES | inhibition
45 | COc1ccc(CCNc2cc(Nc3cc(OC)c(OC)c(OC)c3)nc(N)n2)cc1 | -1.19% (inactive)
46 | c1ccc2[nH]c(CNc3ncnc4nc(N5CCC(N6CCOCC6)CC5)[nH]c34)nc2c1 | -21.4% (inactive)
47 | O=C(Cc1cn(-c2ccc(N3CCC(N4CCOCC4)CC3)nn2)c2ccccc12)NCCCN1CCCC1=O | -20.2% (inactive)
48 | O=C(NCCOc1ccccc1)c1cnc(Nc2cccnc2)s1 | 4.63% (inactive)
49 | Cc1cnc(Nc2ccc(N3CCOCC3)cc2)nc1Nc1ccccc1-c1ncn[nH]1 | -18% (inactive)
50 | COc1ccc(CCNc2cc(C)nc(NCc3ccc4c(c3)OCO4)n2)cc1 | 15.4% (inactive)
51 | CC(=O)c1cccc(-c2nc3ccc(C(=O)NC4CCN(Cc5ccccc5)CC4)cc3s2)c1 | -0.28% (inactive)
52 | FC(F)(F)c1cccc(CNc2ncnc3nc(N4CCOCC4)[nH]c23)c1 | -25.3% (inactive)
53 | CCCNc1nc(-c2cccc(C(C)=O)c2)nc2nc[nH]c12 | 6.62% (inactive)
54 | NC(=O)c1ccc(-c2nc(NCCO)c3ncn(-c4ccsc4)c3n2)cc1 | 0.26% (inactive)
55 | c1ccc2c(c1)OCC(c1cnc3ccc(-c4cn[nH]c4)cc3n1)O2 (stereo unspecified) | 14.4% (inactive)
56 | c1ccc(N2CCN(c3nc(NCc4nc5ccccc5[nH]4)c4ncn(-c5ccsc5)c4n3)CC2)nc1 | -8.09% (inactive)
57 | c1ccc(CCNc2nccc(Nc3ccncn3)n2)cc1 | 1.01% (inactive)
58 | c1ccc(Oc2ccc(Nc3nc(Nc4ccccn4)nc4c3ncn4-c3ccsc3)cc2)cc1 | 2.93% (inactive)
59 | Nc1cccc(-c2ccc(C(=O)NCc3nc4ccccc4[nH]3)s2)c1 | 7.11% (inactive)
60 | c1nc(NC2CC2)c2[nH]c(N3CCC(N4CCOCC4)CC3)nc2n1 | -10.6% (inactive)
61 | Cc1cc(NCc2nc3ccccc3[nH]2)nc(N2CCOCC2)n1 | -7.53% (inactive)
62 | c1ccc2[nH]c(CNc3ncnc4nc(Nc5ccncn5)[nH]c34)nc2c1 | -8.27% (inactive)
63 | c1ccc(CCCNc2nccc(Nc3ccncn3)n2)cc1 | 12.3% (inactive)
64 | COc1cc2nc(N3CCN(c4ccccn4)CC3)nc(NCc3nc4ccccc4[nH]3)c2cc1OC | -8.78% (inactive)
65 | CCN(CC)c1nc(NCCc2ccc(O)cc2)nc(Nc2cc(OC)c(OC)c(OC)c2)n1 | 4.75% (inactive)
66 | CCCNC(=O)c1csc(Nc2nc3ccccc3n2C)n1 | -7.28% (inactive)

Row | SMILES | inhibition
67 | O=C(NCc1nc2ccncc2[nH]1)c1c(F)cccc1F | -12.1% (inactive)
68 | O=C(NCc1nc2ccccc2[nH]1)c1cc(N2CCCC2CO)nc2ccccc12 (stereo unspecified) | 7.25% (inactive)
69 | c1ccc(CN2CCC(Nc3nc(NCc4ccc5c(c4)OCO5)nc4c3ncn4C3CCCCC3)CC2)cc1 | 24.9% (inactive)
70 | O=C(NCCN1CCOCC1)c1csc(N2CCC(N3CCOCC3)CC2)n1 | -5.25% (inactive)
71 | O=C([C@@H](O)CSc1ccc(Br)cc1)N1CCC(Nc2ccc3[nH]ncc3c2)CC1 | -0.23% (inactive)
72 | COc1ccc(CCNc2ncnc3nc(-c4ccc(C(N)=O)cc4)[nH]c23)cc1 | -0.94% (inactive)
73 | O=C(NCCN1CCOCC1)c1cccc(-n2ncc3cc(Nc4ccccc4F)ccc32)n1 | -7.35% (inactive)
74 | NC(=O)c1ccc(-c2nc(Nc3ccc(N4CCOCC4)cc3)c3ncn(-c4ccccc4)c3n2)cc1 | 4.79% (inactive)
75 | c1cnc(Nc2nc(NC3CC3)c3[nH]cnc3n2)cn1 | -8.13% (inactive)
76 | FC(F)(F)c1ccc(Cn2cnc3c(NCc4nc5ccccc5[nH]4)nc(N4CCOCC4)nc32)cc1 | -1.96% (inactive)
77 | COc1cc2nc(NCc3ccc4c(c3)OCO4)nc(Nc3ccc(NC(C)=O)cc3)c2cc1OC | 18.8% (inactive)
78 | CC(C)n1cnc2c(NC3CCN(Cc4ccccc4)CC3)nc(Nc3ccc(N4CCOCC4)cc3)nc21 | 45% (active)
79 | CCN(CC)c1nc(NCc2nc3ccccc3[nH]2)nc(N2CCCC2CO)n1 (stereo unspecified) | -6.32% (inactive)
80 | CCN(CC)C(=O)C1CCCN(c2nc(NCc3cccc(C(F)(F)F)c3)c3cc(OC)c(OC)cc3n2)C1 (stereo unspecified) | 3.43% (inactive)
81 | CC(=O)Nc1ccc(NC(=O)c2csc(N3CCC(N4CCOCC4)CC3)n2)cc1 | 14.1% (inactive)
82 | CC(C)n1c(Nc2ccccc2)nc2c(NCc3cccc(C(F)(F)F)c3)ncnc21 | -21.3% (inactive)
83 | CN1CCN(c2nc(C3COc4ccccc4O3)nc3ccc(-c4cn[nH]c4)cc23)CC1 (stereo unspecified) | 41.7% (active)
84 | COc1ccc(-c2nc(Nc3cc(OC)c(OC)c(OC)c3)c3ncn(C(C)C)c3n2)cc1 | 9.01% (inactive)
85 | FC(F)(F)c1ccc(Cn2cnc3c(Nc4ccc(Oc5ccccc5)cc4)nc(N4CCOCC4)nc32)cc1 | 18% (inactive)
86 | c1csc(-c2ccnc(Nc3ccc(N4CCOCC4)cc3)n2)c1 | 13.2% (inactive)
